We go through 12 compounds from ChEMBL document CHEMBL3988442, “University of Dundee, Small-Polar-MMV Screening Library” (2021).

Structures are written as SMILES. For part of these data: Results with a measured potency or affinity are listed apart.

Set-up in all cases: scale not given: direction of the effect not stated beside the values
Test [1] deals with Protein translocase subunit SecA (Escherichia coli (strain K12)) (UniProt P10408). Briefly: Assay to Identify E. coli SecA ATPase Inhibitors. The note with it: 30 µM. Type of test: functional.
The target of test [2] is T1, Ubiquitin-activating enzyme e1, putative (Leishmania donovani (strain BPK282A1)) (UniProt E9BSI1).
T1 sequence (whole entry): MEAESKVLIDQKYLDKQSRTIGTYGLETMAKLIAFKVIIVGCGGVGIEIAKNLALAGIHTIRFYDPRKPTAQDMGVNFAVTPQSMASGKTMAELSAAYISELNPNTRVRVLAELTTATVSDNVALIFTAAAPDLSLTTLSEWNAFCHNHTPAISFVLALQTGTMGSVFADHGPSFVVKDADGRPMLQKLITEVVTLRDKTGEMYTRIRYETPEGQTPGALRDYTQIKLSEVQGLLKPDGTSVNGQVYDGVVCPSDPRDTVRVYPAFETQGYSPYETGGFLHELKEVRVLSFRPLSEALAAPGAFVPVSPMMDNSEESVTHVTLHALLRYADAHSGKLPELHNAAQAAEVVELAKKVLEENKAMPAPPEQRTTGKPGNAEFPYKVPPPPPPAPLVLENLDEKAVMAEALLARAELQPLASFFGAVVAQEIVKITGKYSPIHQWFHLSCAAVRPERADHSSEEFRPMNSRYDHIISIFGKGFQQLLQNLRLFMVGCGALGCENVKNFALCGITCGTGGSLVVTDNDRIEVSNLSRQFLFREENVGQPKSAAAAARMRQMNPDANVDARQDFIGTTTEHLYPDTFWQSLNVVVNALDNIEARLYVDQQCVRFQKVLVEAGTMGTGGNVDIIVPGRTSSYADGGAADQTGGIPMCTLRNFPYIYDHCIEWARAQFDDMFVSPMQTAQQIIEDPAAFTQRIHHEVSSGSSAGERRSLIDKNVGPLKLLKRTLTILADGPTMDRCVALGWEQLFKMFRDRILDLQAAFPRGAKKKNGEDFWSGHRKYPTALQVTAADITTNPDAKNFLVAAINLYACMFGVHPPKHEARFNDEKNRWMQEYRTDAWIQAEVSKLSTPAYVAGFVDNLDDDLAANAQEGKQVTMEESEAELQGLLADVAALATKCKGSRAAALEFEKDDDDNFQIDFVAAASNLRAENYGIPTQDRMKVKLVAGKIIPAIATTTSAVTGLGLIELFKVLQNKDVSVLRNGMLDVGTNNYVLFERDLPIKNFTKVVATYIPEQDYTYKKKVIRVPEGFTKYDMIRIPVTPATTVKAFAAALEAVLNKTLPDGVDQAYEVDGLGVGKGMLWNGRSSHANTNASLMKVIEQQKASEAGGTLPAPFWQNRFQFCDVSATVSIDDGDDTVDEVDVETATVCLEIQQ
Briefly: Leishmania donovani Ubiquitin Activating Enzyme (LdE1). It is filed as functional. The note with it: 30 µM.

The target in test [3] is Sialic acid-binding Ig-like lectin 9 (Homo sapiens) (UniProt Q9Y336). Briefly: Hs-Siglec9 ALPHAscreen SOP 20170721. The note with it: 10 µM. In general terms: Bead proximity is the source of the signal in Alpha formats.
In test [4] the test system is Trypanosoma cruzi. Kind of test: Trypanosoma cruzi phosphomannomutase and mannose-1-phosphate guanylyltransferase assay. Type of test: functional. The note with it: 10 µM.
The target in test [5] is T2, Arginase-2, mitochondrial (Homo sapiens) (UniProt P78540).
T2 sequence (whole entry): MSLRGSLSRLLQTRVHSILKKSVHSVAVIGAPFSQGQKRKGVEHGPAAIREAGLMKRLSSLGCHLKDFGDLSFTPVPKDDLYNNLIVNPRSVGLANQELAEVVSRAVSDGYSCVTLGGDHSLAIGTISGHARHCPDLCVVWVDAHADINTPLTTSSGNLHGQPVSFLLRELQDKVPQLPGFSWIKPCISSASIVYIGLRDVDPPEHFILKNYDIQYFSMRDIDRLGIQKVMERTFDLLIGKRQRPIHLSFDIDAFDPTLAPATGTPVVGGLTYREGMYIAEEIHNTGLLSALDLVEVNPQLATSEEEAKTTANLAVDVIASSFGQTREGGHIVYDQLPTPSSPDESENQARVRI
Kind of test: in vitro enzyme assay to detect the production of urea directly proportional to the activity of Arginase II. Also: in the data most compounds retested in dose-response had high values. Type of test: functional. The note with it: 33.3 µM.

The target of test [6] is T3, Proteasome subunit beta (Trypanosoma cruzi) (UniProt O96673).
T3 sequence (whole entry): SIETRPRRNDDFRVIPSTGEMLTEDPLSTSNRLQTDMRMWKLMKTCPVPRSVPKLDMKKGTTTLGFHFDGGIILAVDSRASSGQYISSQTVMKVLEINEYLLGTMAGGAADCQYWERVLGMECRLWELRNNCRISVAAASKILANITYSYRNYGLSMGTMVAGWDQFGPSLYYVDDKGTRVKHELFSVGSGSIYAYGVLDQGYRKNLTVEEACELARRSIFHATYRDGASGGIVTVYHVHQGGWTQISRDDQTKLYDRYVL
Kind of test: Trypanosoma cruzi proteasome chymotrypsin-like activity (TcProtChymo) assay. Also: in the data most compounds retested in dose-response had high values. It is filed as functional. The note with it: 9.37 µM.

The species named for test [7] is Homo sapiens. Briefly: To identify inhibition of the IFN signalling (Jak-Stat) pathway via expression of an eGFP reporter gene under the control of an IFN-stimulated response element (ISRE) containing MxA promoter. It is filed as functional. The note with it: 30 µM. In general terms: A reporter such as luciferase makes a cellular process visible.
Test [8] addresses T4, Tyrosyl-tRNA synthetase, putative (Trypanosoma cruzi (strain CL Brener)) (UniProt Q4DSP6).
T4 sequence (whole entry): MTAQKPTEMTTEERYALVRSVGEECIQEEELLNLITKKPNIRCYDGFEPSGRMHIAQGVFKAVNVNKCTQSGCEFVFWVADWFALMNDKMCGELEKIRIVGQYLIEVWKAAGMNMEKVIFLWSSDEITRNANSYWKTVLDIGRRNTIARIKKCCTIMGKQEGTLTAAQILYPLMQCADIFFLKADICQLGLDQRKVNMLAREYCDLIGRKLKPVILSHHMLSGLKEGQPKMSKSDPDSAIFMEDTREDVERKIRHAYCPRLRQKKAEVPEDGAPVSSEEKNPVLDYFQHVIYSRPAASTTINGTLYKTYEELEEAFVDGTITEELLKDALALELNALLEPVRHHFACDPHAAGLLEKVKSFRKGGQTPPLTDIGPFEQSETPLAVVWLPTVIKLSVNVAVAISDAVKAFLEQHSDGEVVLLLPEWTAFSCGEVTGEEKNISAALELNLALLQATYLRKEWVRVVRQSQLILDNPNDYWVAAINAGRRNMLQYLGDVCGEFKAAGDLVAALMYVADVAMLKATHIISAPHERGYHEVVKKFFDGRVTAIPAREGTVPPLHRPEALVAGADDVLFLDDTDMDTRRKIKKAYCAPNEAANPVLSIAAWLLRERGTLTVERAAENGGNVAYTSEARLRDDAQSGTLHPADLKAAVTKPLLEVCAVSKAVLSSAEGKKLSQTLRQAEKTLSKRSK
Kind of test: Trypanosoma cruzi tyrosyl tRNA synthetase (TcYRS) _High Tyrosine SOP. Also: in the data most compounds retested in dose-response had high values. It is filed as functional. The note with it: 30 µM.

The target in test [9] is T4, Tyrosyl-tRNA synthetase, putative (Trypanosoma cruzi (strain CL Brener)). Briefly: Trypanosoma cruzi tyrosyl tRNA synthetase (TcYRS) SOP. It is filed as functional. The note with it: 30 µM.
Test [10] addresses Chromo domain-containing protein 1 (Saccharomyces cerevisiae (strain ATCC 204508 / S288c) (Baker's yeast)) (UniProt P32657). Briefly: ScCHD-1 Enzyme Inhibition Assay. Also: in the data most compounds retested in dose-response had high values. The note with it: 30 µM. Type of test: functional.

Chromo domain-containing protein 1 (Saccharomyces cerevisiae (strain ATCC 204508 / S288c) (Baker's yeast)), sequence (P32657 whole entry, the tested form may be a part): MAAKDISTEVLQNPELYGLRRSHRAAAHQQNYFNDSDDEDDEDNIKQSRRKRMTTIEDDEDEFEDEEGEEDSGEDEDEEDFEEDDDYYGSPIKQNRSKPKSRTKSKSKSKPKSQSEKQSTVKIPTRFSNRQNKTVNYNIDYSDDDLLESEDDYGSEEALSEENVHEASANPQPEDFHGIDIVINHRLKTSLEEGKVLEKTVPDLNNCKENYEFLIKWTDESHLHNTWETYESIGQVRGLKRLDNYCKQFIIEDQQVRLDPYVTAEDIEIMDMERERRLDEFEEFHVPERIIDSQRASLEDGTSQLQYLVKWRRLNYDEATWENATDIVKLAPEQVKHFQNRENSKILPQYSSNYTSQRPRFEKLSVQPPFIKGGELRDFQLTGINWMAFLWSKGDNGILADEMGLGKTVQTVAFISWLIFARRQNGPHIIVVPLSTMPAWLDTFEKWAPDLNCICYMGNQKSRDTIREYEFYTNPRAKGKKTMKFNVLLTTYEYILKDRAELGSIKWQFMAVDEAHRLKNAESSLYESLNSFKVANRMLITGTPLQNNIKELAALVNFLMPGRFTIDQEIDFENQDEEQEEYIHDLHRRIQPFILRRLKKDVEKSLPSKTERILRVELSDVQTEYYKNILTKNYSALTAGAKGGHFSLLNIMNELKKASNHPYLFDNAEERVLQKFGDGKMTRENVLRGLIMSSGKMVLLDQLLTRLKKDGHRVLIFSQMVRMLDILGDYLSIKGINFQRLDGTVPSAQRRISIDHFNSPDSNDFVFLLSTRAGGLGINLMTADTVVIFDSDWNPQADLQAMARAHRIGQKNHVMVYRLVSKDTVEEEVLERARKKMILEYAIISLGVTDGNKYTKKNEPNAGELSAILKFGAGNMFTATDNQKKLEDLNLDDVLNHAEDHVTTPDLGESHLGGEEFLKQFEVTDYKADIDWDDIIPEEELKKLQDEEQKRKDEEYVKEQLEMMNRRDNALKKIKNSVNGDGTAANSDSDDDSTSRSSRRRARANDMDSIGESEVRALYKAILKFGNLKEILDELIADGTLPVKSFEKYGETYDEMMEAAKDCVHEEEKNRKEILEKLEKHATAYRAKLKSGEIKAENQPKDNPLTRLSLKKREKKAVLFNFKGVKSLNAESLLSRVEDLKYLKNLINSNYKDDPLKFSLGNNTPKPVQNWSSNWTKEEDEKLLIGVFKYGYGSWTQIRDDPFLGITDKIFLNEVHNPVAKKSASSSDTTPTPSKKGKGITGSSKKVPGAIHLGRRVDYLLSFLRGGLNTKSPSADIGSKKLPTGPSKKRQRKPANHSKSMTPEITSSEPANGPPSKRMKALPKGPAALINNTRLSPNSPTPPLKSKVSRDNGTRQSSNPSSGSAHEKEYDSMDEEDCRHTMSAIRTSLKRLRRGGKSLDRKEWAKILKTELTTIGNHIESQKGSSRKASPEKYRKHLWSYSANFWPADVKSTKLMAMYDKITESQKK
Protein translocase subunit SecA (Escherichia coli (strain K12)), sequence (P10408 whole entry): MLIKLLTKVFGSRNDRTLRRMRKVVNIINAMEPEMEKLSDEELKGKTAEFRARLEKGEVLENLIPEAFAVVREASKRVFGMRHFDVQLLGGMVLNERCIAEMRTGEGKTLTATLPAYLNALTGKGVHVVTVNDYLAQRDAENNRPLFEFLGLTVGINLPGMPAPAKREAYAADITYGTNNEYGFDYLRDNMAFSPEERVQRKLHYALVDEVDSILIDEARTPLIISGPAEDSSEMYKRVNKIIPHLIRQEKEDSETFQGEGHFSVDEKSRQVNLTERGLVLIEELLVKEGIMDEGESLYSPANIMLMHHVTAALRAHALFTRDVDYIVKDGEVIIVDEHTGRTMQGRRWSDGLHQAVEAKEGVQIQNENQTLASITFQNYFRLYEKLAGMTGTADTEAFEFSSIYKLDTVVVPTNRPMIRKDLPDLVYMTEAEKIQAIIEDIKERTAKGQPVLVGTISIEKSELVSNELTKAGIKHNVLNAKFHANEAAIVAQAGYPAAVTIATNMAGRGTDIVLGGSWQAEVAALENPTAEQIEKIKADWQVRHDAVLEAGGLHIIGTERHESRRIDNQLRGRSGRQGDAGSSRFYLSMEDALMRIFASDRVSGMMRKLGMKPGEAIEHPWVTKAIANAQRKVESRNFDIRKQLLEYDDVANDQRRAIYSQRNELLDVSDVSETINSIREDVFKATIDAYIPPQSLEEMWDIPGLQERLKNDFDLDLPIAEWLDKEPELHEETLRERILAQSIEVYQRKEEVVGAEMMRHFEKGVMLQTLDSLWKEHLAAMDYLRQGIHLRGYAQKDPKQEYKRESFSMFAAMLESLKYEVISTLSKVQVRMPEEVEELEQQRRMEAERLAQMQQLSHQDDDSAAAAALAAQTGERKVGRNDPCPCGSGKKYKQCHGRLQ
Sialic acid-binding Ig-like lectin 9 (Homo sapiens), sequence (Q9Y336 whole entry): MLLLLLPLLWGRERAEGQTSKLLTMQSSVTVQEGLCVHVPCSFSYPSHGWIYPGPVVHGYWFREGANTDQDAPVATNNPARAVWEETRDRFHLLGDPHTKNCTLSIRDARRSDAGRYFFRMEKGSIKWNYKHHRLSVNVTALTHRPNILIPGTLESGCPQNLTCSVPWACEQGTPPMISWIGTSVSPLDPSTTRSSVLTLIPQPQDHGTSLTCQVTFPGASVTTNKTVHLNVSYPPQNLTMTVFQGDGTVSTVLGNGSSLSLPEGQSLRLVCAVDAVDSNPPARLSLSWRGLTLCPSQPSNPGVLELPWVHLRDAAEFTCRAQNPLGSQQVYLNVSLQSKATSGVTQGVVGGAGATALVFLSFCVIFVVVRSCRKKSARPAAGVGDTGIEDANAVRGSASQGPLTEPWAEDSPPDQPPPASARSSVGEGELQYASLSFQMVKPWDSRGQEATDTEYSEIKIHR

With `CC(O)(CN1CCC2(CC1)OCCO2)c1cccc(C(F)(F)F)c1` (stereo not given), the Percent Effect was 1.91% in test [1]; 10.4% in [2]; 8.88% in test [3]; -0.187% in test [4]; -2.25% in [5]; 2.98% in test [6]. The Percent Effect in test [7] is 18.4%; in [8], 3.92%; in test [9] it was 21.2%; in test [10] it was -7.48%.
Turning to `Cc1ccc(-c2nc(CN3CCCC(Cn4cncn4)C3)no2)cc1` (stereo not given), the Percent Effect in test [1] was -6.21%; in [2], -2.6%; in test [3], 0.0125%; in [4], -0.373%; in [5], -3.48%; in test [6], 0.351%. The Percent Effect in [7] was 25.7%; in [8], 1.96%; in test [9] it was 0%; in test [10], 9.47%.
In the case of `COCCc1ncc(CN2CCC(Oc3ccccc3C)CC2)cn1`, the Percent Effect is -2.3% in test [1]; 17.3% in [2]; 7.21% in [3]; 1.58% in test [4]; -0.443% in [5]; 12.6% in [6]. Besides, the Percent Effect was 7.38% in [7], 6.35% in test [8], 20% in test [9] and -22.7% in test [10].
As to `CCc1nc(CN(C)C2CCN(CCNS(=O)(=O)CC)C2)no1` (stereo not given), the Percent Effect in test [1] is 1.97%; in [2] it was 5.33%; in test [3] it was -3.88%; in test [4], -6.83%; in test [5], -2.22%; in [6], 18.1%. The Percent Effect in test [7] is 14.6%; in test [8], -1.58%; in test [9], -2.56%; in test [10] it was -8.45%.
Take `Cc1cc(-c2nn(C)c(Cl)c2CN2Cc3ccccc3C(O)C2)no1` (stereo not given): the Percent Effect is -0.14% in [1]; 24.3% in test [2]; 18.2% in test [3]; 11.2% in test [4]; 20.6% in [5]; 6.34% in test [6]. Also, the Percent Effect is 47.5% in test [7], 3.72% in test [8], 4.88% in test [9] and -1.98% in test [10].
On to `CC(Cn1cccn1)NC(=O)Cc1cccs1` (stereo not given), for which the Percent Effect in test [1] is -0.712%; in [2] it was 16%; in [3], 1.17%; in [4], 3.41%; in test [5], 3.99%; in [6], 6.36%. In addition, the Percent Effect in test [7] is 28.8%; in test [8], 0.526%; in test [9], 7.69%; in test [10], -16%.
For the compound `CCc1nc(CC(=O)N2CCCC2Cn2cccn2)cs1` (stereo not given), the Percent Effect in test [1] was -2.88%; in [2], 2.67%; in test [3], 6.12%; in [4], 0.402%; in test [5], 4.43%; in test [6] it was 6.19%. For the same compound, the Percent Effect in test [7] was -17.2%; in test [8], 2.63%; in test [9], 7.69%; in test [10] it was -10%.
As for `CCc1nnc(CN2CCCC(c3cc(C(F)(F)F)[nH]n3)C2)o1` (stereo not given), the Percent Effect in [1] is -0.463%; in [2], 0%; in test [3] it was -0.304%; in test [4], -4.22%; in test [5] it was 3.1%; in [6], 15.3%. In addition, the Percent Effect in test [7] was -7.26%; in test [8], 1.58%; in test [9] it was -2.56%; in [10], -3.78%.
In the case of `Cc1ccc(Oc2ccc(NC(=O)NCC3CCOC3)cn2)cc1C` (stereo not given), the Percent Effect in test [1] was -2.89%; in test [2], 10.3%; in test [3], -3.96%; in test [4], 7.98%; in test [5], 6.97%; in test [6], 8.79%. The Percent Effect in test [7] was -3.33%; in test [8], 4.31%; in [9], 20.5%; in test [10], -8.82%.
Consider `FC(F)(F)c1nc(NC2CCCC2)c2ccccc2n1`, for which the Percent Effect in test [1] is 1.99%; in test [2] it was -2.7%; in test [3] it was -2.53%; in test [4] it was -0.291%; in [5], 5.94%; in test [6], 9.76%. Moreover, the Percent Effect was 45.1% in test [7], 0.532% in test [8], -2.44% in test [9] and 35% in [10].
In the case of `O=C(Nc1cccc2c1CCCC2)C1CCCN1c1nccs1` (stereo not given), the Percent Effect was -1.27% in test [1]; 5.13% in test [2]; 1.32% in [3]; -0.845% in test [4]; 4.51% in test [5]; 5.55% in test [6]. Further, the Percent Effect in test [7] was -6.07%; in test [8], 8.13%; in test [9] it was 20.5%; in test [10], 13.6%.
As to `CCc1noc(C(C)N2CCC(N3CCCC3)CC2)n1` (stereo not given), the Percent Effect is -9.65% in test [1]; 16% in [2]; 8.32% in [3]; 5.02% in [4]; -5.76% in test [5]; 7.38% in [6]. In addition, the Percent Effect is -3.75% in [7], 5.79% in test [8], 12.8% in test [9] and -10.6% in test [10].
